Data published in PubChem BioAssay.

What was measured:
[1] = system: Botulinum neurotoxin type F light chain protease (Clostridium botulinum); test: Botulinum neurotoxin type F light chain protease inhibition, multiplex microsphere flow cytometry, validation set (AID 588459); conditions: multiplex microsphere protease substrate cleavage assay, at 10 µM, stronger effect = higher value
[2] = molecular target: Botulinum neurotoxin type A (Clostridium botulinum) (UniProt P0DPI0); test: BoNT/A light chain protease inhibitors, biochemical, multiplex microsphere flow cytometry, validation set (AID 588460); conditions: at 10 µM, stronger effect = higher value
[3] = molecular target: Lethal factor (Bacillus anthracis) (UniProt P15917); test: Lethal factor protease inhibitors, Bacillus anthracis, multiplex microsphere cleavage assay, validation set (AID 588461); conditions: flow cytometry, at 10 µM, stronger effect = higher value

Measured: inhibition

O=C(NC(=S)Nc1ccc(N2CCN(C(=O)c3ccccc3)CC2)cc1)c1cccs1
inactive: [1] -8.9% | [2] -3.2% | [3] -10.5%

c1cc2c(cc1C1CCCCC1)c1c3n2CCN=C3CCC1
inactive: [1] 0.7% | [2] -0.3% | [3] -11.8%

Cc1nc2c(c3c1[nH]c1ccccc13)C(=O)CC(C)(C)C2
inactive: [1] 2.1% | [2] 0.3% | [3] 6%

CC1(C)c2ccccc2N2CC(=O)N(CC(N)=O)C21C (centres undefined)
inactive: [1] 1.5% | [2] -1.4% | [3] -5%

CCCCC/C=C\C[C@H](O)/C=C/c1cccc(C[C@H](O)CCCCO)n1
inactive: [1] 2.3% | [2] 1.9% | [3] -6.2%

COCCOC(=O)C1=C(N)OC2=C(C(=O)CCC2)C1c1cccnc1 (centres undefined)
inactive: [1] -3.2% | [2] 0% | [3] -0.9%

Cc1ccc2nc(NC3=NC(CC(=O)O)C(=O)N3)nc(C)c2c1 (centres undefined)
inactive: [1] -1.7% | [2] -1% | [3] -4.8%

CCN(CC)c1ccc(C2=NNC(=O)CC2C)cc1[N+](=O)[O-] (centres undefined)
inactive: [1] -2.1% | [2] -0.3% | [3] -6.2%

CCCCC[C@H](O)/C=C/[C@@H]1[C@@H](CCCCCCC(=O)O)[C@@H](O)C[C@H]1O
inactive: [1] -2.9% | [2] -1.3% | [3] 0.1%

CC(C)(C)[C@]1(O)CCN2C[C@H]3c4ccccc4CCc4cccc(c43)[C@@H]2C1
inactive: [1] -2.1% | [2] 0% | [3] -2.4%

Cc1ccc(C(=O)NC(=S)NCCCN2CCOCC2)cc1
inactive: [1] 3.6% | [2] -1.4% | [3] 6.1%

COc1ccc2oc(=O)c(C(=O)Nc3ccccc3-c3ccccc3)cc2c1
inactive: [1] 3.1% | [2] 0.3% | [3] -1.6%

CN(C)C(=O)C(CCN1CCC(O)(c2ccc(Cl)cc2)CC1)(c1ccccc1)c1ccccc1
inactive: [1] -1.4% | [2] -1.4% | [3] 7.3%

CCOC(=O)C1C(=O)CC(C)(O)C(C(=O)OCC)C1/C=C/c1ccccc1 (centres undefined)
inactive: [1] 1.1% | [2] 1% | [3] -1.4%

O=C(CCCC(=O)OCC1CCCO1)OCC1CCCO1 (centres undefined)
inactive: [1] 1.9% | [2] -0.9% | [3] -1.6%

CC(C)NC(=O)c1ccc(C(C)C)cc1
inactive: [1] -2.3% | [2] -1.2% | [3] -2.8%

CCn1c(C)cc2c(c1=O)C(c1ccccc1)C(C(=O)OC)=C(N)O2 (centres undefined)
inactive: [1] 0.3% | [2] -0.9% | [3] -3.3%

COc1ccc(C(=O)Nc2cccnc2)cc1C(=O)Nc1cccnc1
inactive: [1] 2.9% | [2] 1.3% | [3] -0.7%

NS(=O)(=O)c1cc2c(cc1C(F)(F)F)NCNS2(=O)=O
inactive: [1] 0.5% | [2] -0.4% | [3] 5.4%

CN1CCC(OC(c2ccccc2)c2ccccc2)CC1
inactive: [1] -0.8% | [2] -0.5% | [3] -5.1%

CCOC(=O)C1=C(N)Oc2c(c(=O)[nH]c3ccccc23)C1c1ccccc1 (centres undefined)
inactive: [1] 0.4% | [2] 1.1% | [3] -1.6%

C=C(CC)C(=O)c1ccc(OCC(=O)O)c(Cl)c1Cl
inactive: [1] -6.2% | [2] -2.2% | [3] -10.3%

COc1c(C)cc(C(=O)C2CCCN(Cc3ccc(Oc4ncccn4)cc3)C2)cc1C (centres undefined)
inactive: [1] -2.8% | [2] -1.2% | [3] -4.4%

O=C1CCc2cc(OCCCCc3nnnn3C3CCCCC3)ccc2N1
inactive: [1] -0.2% | [2] -0.9% | [3] -5.5%

COc1ccc(-c2c3c(=O)n(C)c(=O)n(C)c3cn2C2CCCCC2)cc1
inactive: [1] 1.1% | [2] -1.9% | [3] -3.1%

Cn1c2[n+](c3ccc(Cl)cc3c1=O)Cc1ccccc1-2
inactive: [1] 0.8% | [2] -1% | [3] -7.8%

CC12CCC(C(=O)N3CCCCC3)([C@H](Br)C1=O)C2(C)C (some centres undefined)
inactive: [1] -3.4% | [2] -1.3% | [3] 0.1%

COc1ccc(N2C(=O)C3C(C2=O)C(C(=O)c2ccccc2)N2CCCC32)cc1 (centres undefined)
inactive: [1] 1.6% | [2] -0.2% | [3] -3.5%
